The sample as a whole holds a higher share of hits than the screen did.
RmlCD inh 1536: blocks M. tuberculosis RmlC and RmlD coupled enzymes. P9WH09+P9WH11. RmlC+RmlD coupled enzyme assay, percent inhibition; primary screen in compound mixtures. inhibition, % at 3.6 µM. 160,000 tested, 0.03% active. AID 1533; in the data active = inhibition mostly above about 34%, no sharp cut-off
Target sequence (P9WH09 whole entry, looked up): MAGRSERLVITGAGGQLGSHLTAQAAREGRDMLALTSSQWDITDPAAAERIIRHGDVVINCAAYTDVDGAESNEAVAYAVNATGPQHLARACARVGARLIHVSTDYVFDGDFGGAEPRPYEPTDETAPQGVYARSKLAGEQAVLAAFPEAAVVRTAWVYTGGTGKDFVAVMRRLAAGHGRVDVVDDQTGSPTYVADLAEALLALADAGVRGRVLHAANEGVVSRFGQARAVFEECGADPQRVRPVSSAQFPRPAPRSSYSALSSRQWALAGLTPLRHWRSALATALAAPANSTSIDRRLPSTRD
Target sequence (P9WH11 whole entry, looked up): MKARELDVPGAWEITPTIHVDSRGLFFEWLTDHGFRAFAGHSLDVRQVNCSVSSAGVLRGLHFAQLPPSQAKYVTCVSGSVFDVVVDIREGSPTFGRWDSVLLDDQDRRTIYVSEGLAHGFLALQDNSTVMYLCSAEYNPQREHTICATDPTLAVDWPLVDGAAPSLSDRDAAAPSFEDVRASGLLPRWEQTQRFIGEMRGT
YopH PTP inh: inhibitors of Yersinia enterocolitica YopH tyrosine phosphatase | inhibition, % (no concentration beside the values) | AID 898 | fluorescence Ex485/Em525 | 140,000 tested, 0.16% active; in the data active = inhibition above about 50%
* marks the source's active call; other numbers are inactive results; / = not tested or not shown.

SMILES | RmlCD inh 1536 | YopH PTP inh
O=C(CCCSc1nnnn1-c1cccc2ccccc12)c1ccc(F)cc1 | 15 | -11
O=C(Nc1nnc(C(F)(F)F)s1)c1ccc(N2C(=O)C3C4C=CC(C4)C3C2=O)cc1 (stereo not drawn) | / | 98*
Cc1ccc(NC2=C(N3CCOCC3)C(=O)c3ccccc3C2=O)cc1 | -6 | 89*
CN(C(=O)COc1ccc(C(C)(C)C)cc1)C1CCS(=O)(=O)C1 (stereo not drawn) | -10 | 54*
O=[N+]([O-])CC(=Nc1ccc(F)cc1)N/N=C\c1oc(O)c2ccccc12 | -6 | /
COc1ccc(C(=O)NC2=Nc3ccccc3N=C(C)C2c2ccccc2)cc1 (stereo not drawn) | -1 | /
COc1ccc(-c2nnn(CC(=O)N(Cc3ccccc3Cl)C(C(=O)NCC3CCCO3)c3ccco3)n2)cc1OC (stereo not drawn) | 27 | -28
N#Cc1c(N)n(CCNC(=O)c2cccs2)c2nc3ccccc3nc12 | / | 54*
COc1ccc(NC(=O)CSc2nc(C)cs2)c(OC)c1 | 29 | /
COc1ccccc1CN1C(=O)c2ccncc2C1=O | -7 | -4
CC(=O)[C@@H]1[C@@H]2C(=O)N(Cc3ccccc3)C(=O)[C@@H]2C2c3ccccc3C=CN21 (stereo partly drawn) | 100 | 35
Cc1cc(C(=O)OCC(=O)NC2CCS(=O)(=O)C2)c2ccccc2n1 (stereo not drawn) | 6 | /
COc1ccc(C(C(=O)NC2CCCCC2)N(C(=O)c2sc(C)nc2C)c2ccc(C(C)=O)cc2)cc1 (stereo not drawn) | / | -37
CCC1NC(=S)NC(C)=C1C(=O)c1ccccc1 (stereo not drawn) | 7 | /
COc1ccc(Oc2c(C)oc3c(CN4CCOCC4)c(O)ccc3c2=O)cc1 | 5 | -12
COC(=O)CSc1nnc(CNC(=O)c2ccccc2OC)n1C | 20 | -38
N#Cc1cn(Cc2ccccc2)c2ccccc12 | 3 | 0
CCOc1ccc(NC(=S)Nc2ccc3nsnc3c2)cc1 | -10 | 84*
COC(=O)c1nc(-c2ccc3c(n2)C(=O)C(N)=C(OC)C3=O)c(N)c(-c2ccc(OC)c(OC)c2O)c1C | -13 | /
CNC(=S)N/N=C/c1cc(Br)cc(Br)c1O | -8 | -22
O=C(O)c1ccccc1SCC(=O)N1c2ccccc2Sc2ccccc21 | -16 | 60*
Cc1ccc(N2C(=O)[C@@H]3[C@H](C2=O)C2c4ccccc4C=CN2[C@@H]3C(=O)c2ccco2)c(C)c1 (stereo partly drawn) | / | 95*
O=C(O)c1ccc(NC2=C(N3CCOCC3)C(=O)c3ccccc3C2=O)cc1 | -11 | 76*
O=c1cc(CN2CCN(c3ccccc3F)CC2)c2cc(O)c(-c3ccccc3)cc2o1 | / | 61*
COCCNC(=O)c1c(NC(=O)c2ccco2)n(Cc2ccccc2)c2nc3ccccc3nc12 | -3 | -13
SMILES | RmlCD inh 1536 | YopH PTP inh
COc1cc(CNc2ccc(N3CCCC3)cc2)cc(Cl)c1OC | 2 | /
CC1CCN(CCC(=O)N2CCCc3c2c(=O)oc2ccc(O)cc32)CC1 | -6 | 61*
CCOC(=O)C1=C(O)C(=O)N(CCCn2ccnc2)C1c1ccc(OC)cc1 (stereo not drawn) | 10 | /
Cc1c(/C=N/NC(=O)c2ccc(Br)o2)cnn1C | -10 | /
CC(C)N1CCNCC1 | 10 | /
Nc1nnc2c(n1)CCCC2 | 6 | 52*
COc1ccc(/C=N/N=C2/CC(C)(C)Cc3n[nH]c(=O)cc32)cc1 | -13 | /
NS(=O)(=O)c1ccc(NC(=O)CSc2nc3ccccc3[nH]2)cc1 | 29 | /
CCC(=O)Oc1ccc2c(C)c(Cl)c(=O)oc2c1 | 43* | -32
O=C1CCCC2=C1C1(O)C(=O)c3ccccc3C1(O)O2 (stereo not drawn) | 10 | 99*
O=C(c1ccc(Br)cc1)N(Cc1nc2ccccc2c(=O)[nH]1)C1CCCC1 | 10 | /
CS(=O)(=O)n1nc(-c2ccc(Cl)cc2)nc1N | 8 | /
S=c1[nH]nc(-c2ccc(Cl)cc2)n1/N=C/C=C/c1ccco1 | 60 | /
COc1cc2c(C#N)c(N3CCCC3)nc(N)c2c(N)n1 | 4 | /
CCOC(=O)Oc1ccc2oc(=O)cc(C)c2c1 | -8 | 67*
CNC(=O)C(=O)NCCCN1CCOCC1 | -11 | /
COc1ccc(-n2c(=O)c3c4c(sc3n3c(C)nnc23)CC(C)CC4)cc1 (stereo not drawn) | / | -23
CCOC(=O)c1oc2ccccc2c1CSc1nnnn1-c1ccc(OC)cc1 | -4 | 4
Cc1oc2c(c1C(=O)c1ccccc1)C(=O)C(=O)c1ccccc1-2 | / | 89*
CCc1ccc(S(=O)(=O)/N=C2\C=CC(=O)c3ccccc32)cc1 | -8 | /
CC(=O)NC1=C(NC2CCS(=O)(=O)C2)C(=O)c2ccccc2C1=O (stereo not drawn) | 11 | -3

Screening results (PubChem)
